Rows were chosen to be rich in hits. Some 9.9% of all compounds tested hit in one or more screens of this group.
Tau fluor cs: counter-screen for tau fibril formation inhibitors | tau K18 P301L Alexa594 fluorescence, heparin fibrillization | Potency, µM (highest dose often 57.7 µM), without a hit: at the top dose activity change, negative = decrease | 280,000 tested, 0.93% active; active = well fitted curve in the direction sought with a large enough effect; inconclusive = small, poorly fitted or top-dose-only effect, or another doubt; inactive = no such curve, though single readings can be large; an effect the other way counts as inactive or inconclusive; note: nearly all actives have a fitted effect of over 55% in size
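Human K18 P301L tau (15 uM unlabeled plus 0.24 uM Alexa 594-labeled, final) in 100 mM sodium acetate pH 7 was mixed with compound and 20 uM heparin and incubated 6 hr at 37 C.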
ALDH1A1 inh: inhibitors of human aldehyde dehydrogenase 1A1; 220,000 tested, 7.3% active; P00352; Potency, µM (titrated, usually from 75.3 µM), for inactives: at the top dose activity, negative = inhibition, hits mostly inhibitors; Purified ALDH1A1, NADH fluorescence, propionaldehyde substrate;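 note: plate controls were no enzyme wells and a reference inhibitor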
Target sequence (P00352 whole entry, looked up): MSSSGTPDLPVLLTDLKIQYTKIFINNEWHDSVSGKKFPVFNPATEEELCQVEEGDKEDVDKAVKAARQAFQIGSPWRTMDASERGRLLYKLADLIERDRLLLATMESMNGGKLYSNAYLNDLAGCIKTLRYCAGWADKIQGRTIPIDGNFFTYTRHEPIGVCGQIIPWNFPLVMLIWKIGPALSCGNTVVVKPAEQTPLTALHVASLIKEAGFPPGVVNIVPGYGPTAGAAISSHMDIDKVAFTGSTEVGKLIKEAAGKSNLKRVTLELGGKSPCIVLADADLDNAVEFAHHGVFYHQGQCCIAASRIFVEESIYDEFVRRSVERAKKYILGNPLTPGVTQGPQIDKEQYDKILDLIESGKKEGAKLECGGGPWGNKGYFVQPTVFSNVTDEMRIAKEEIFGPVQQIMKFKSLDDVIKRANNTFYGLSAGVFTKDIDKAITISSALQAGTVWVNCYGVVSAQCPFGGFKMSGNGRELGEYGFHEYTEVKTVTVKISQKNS
Tau fibril FP: blocks human tau fibril formation measured by polarization; 280,000 tested, 0.39% active; K18 P301L tau heparin fibrillization, Alexa594 FP, 6 h; P10636; Potency, µM (highest dose often 57.7 µM), inactives show at the top dose activity, negative = inhibition, most hits filed as inhibitors; active = well fitted curve in the direction sought with a large enough effect; inconclusive = small, poorly fitted or top-dose-only effect, or another doubt; inactive = no such curve, though single readings can be large; an effect the other way counts as inactive or inconclusive; note: nearly all actives have a fitted effect of over 55% in size
Target sequence (P10636 561-689 P618L limits assumed): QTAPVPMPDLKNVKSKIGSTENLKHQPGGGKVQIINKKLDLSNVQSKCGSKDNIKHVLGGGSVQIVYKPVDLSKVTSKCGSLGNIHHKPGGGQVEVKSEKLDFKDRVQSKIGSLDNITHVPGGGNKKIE
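Quantitative HTS format: compounds meet 15 uM recombinant K18 P301L tau and Alexa 594-tau tracer in 100 mM sodium acetate pH 7; 20 uM heparin triggers fibrillization at 37 C over 6 hr; FP gives the signal.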
Tau ThT inhib: inhibitors of human tau fibril formation, thioflavin T binding; P10636; recombinant tau K18 P301L (four-repeat tau fragment), heparin-induced fibrillization, ThT fluorescence; Potency, µM (doses to about 57.4 µM), inactives show top-dose activity, negative = inhibition, most hits filed as inhibitors; 270,000 tested, 2.1% active; AID 1460; active = well fitted curve in the direction sought with a large enough effect; inconclusive = small, poorly fitted or top-dose-only effect, or another doubt; inactive = no such curve, though single readings can be large; an effect the other way counts as inactive or inconclusive; note: nearly all actives have a fitted effect of over 55% in size
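In this qHTS, human K18 P301L tau is incubated with compound and heparin for 6 hr at 37 C, and Thioflavin T fluorescence then reports fibril load.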
KDM4E inh: blocks human JMJD2E demethylase activity; B2RXH2; JMJD2E catalytic domain, FDH-coupled NADH fluorescence (FDH is formaldehyde dehydrogenase); Potency, µM (titrated, usually from 57.1 µM), without a hit: at the top dose activity change, negative = inhibition, hits mostly inhibitors; 230,000 tested, 1.6% active; AID 2147;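 note: 0% = wells with enzyme and -100% = buffer wells without enzyme; nearly all actives have a fitted effect of over 50% in size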
HPGD inh: blocks human HPGD enzyme activity. purified HPGD, NADH fluorescence kinetic, PGE2 substrate. Potency, µM, for inactives: top-dose activity change, negative = inhibition, actives largely listed as inhibitors. 150,000 tested, 4.3% active. AID 894
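20 nM HPGD preincubated 15 min at room temperature with compound in 50 mM Tris-HCl pH 8, 0.01% Tween 20. Started with 1 mM NAD+ and 30 uM prostaglandin E2; NADH fluorescence (360/450 nm) read 5 times over 30-s intervals, last minus first.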
* hit, by the source's call; ? = inconclusive; · = not tested or not shown; [ ] = dose if it differs, or a comment. Unless noted, calls come from the whole dose curve; as a rule, active = well fitted inhibition curve with a large enough effect (not every such curve was filed as active); inconclusive = small, poorly fitted or top-dose-only effect, or another doubt; inactive = no such curve, though single readings can be large or run the other way. Unless noted, % is set by controls: 0 for no effect and ±100 for the full control effect; potency is the fitted concentration of half-maximal effect.

SMILES | Tau fluor cs | ALDH1A1 inh | Tau fibril FP | Tau ThT inhib | KDM4E inh | HPGD inh
CCOC(=O)c1c(NC(=O)Cn2nc(C(F)(F)F)cc2C)sc(C)c1C | 2% | -2% | 3% | 1% | -8% | ?
COc1ccc(C(=O)Nc2cc(C(=O)c3ccccc3)c(C)oc2=O)cc1 | -11% | 20µM* | ? | ? | -7% | -11%
Clc1nc2ccccc2cc1/C=N/Nc1nc2ccccc2[nH]1 | ? | -2% | ? | ? | 3% | -3%
NCCNc1cccc2ccccc12 | · | ? | · | · | · | -10%
Cc1ccccc1OCc1nc2ccccc2c(=O)n1/N=C/c1c[nH]c2ccccc12 | ? | 1% | ? | 9% | -4% | -3%
O=C(CSc1nc2ccccc2c(=O)n1CCC(=O)N1CCCCC1)NCc1ccccc1 | -8% | 8.9µM* | -2% | -9% | 2% | -11%
COc1cc(Cl)c(C)cc1NC(=O)COC(=O)c1cc[n+]([O-])cc1 | -11% | 16µM* | 1% | -13% | 15% | ·
C=CCn1c(Cc2ccccc2)n[nH]c1=S | 5% | -4% | 11% | 3% | -27% | ·
O=C1NCCN/C1=C\C(=O)c1ccc(Br)cc1 | -3% | · | 3% | -3% | 12% | ·
CC(=O)Nc1nonc1-c1nnc(SCC(=O)Nc2cc(Cl)ccc2C)n1C | -11% | · | -5% | -8% | · | ·
CN(Cc1ccccc1)S(=O)(=O)c1ccc(NC(=S)NC(=O)C2CCCCC2)cc1 | -26% | -3% | ? | -2% | 3% | -7%
COCCNC(=S)NN=C1CCCCCC1 | -1% | ? | 0% | -4% | -9% | ·
COc1ccccc1CNC(=O)CN1C(=O)CSc2ccc(S(=O)(=O)N(C)C)cc21 | -3% | · | -7% | 3% | · | ·
CCSc1nnc(NC(=O)CSc2nc3c(c(=O)n2CCOC)SC(C)C3)s1 (stereo not given) | -17% | · | -5% | -9% | 6% | ·
O=[N+]([O-])c1ccc(N2CCCC2)cc1NC1CC1 | -17% | -3% | -6% | 14µM* | 6% | -22%
CC1CCCN(c2nc3c(c(=O)n(C)c(=O)n3C)n2Cc2ccccc2)C1 (stereo not given) | -12% | 1.8µM* | 0% | ? | 1% | -6%
CCOC(=O)C1(CC)NC(c2ccc(OC)cc2OC)C2C(=O)N(C)C(=O)C21 (stereo not given) | -5% | -2% | 6% | -4% | -5% | ·
c1cc(Nc2ncnc3sccc23)cc(-c2nnc3n2CCCCC3)c1 | -13% | -7% | -2% | -9% | 6% | 22µM*
Cc1[nH]n(C(N)=S)c(=O)c1N=Nc1ccc(S(=O)(=O)N2CCCC2)cc1 | -14% | 32µM* | 8% | ? | -7% | -30%
COc1ccc(NC(=O)CSC2=Nc3ccccc3C3=NC(Cc4ccccc4)C(=O)N23)cc1Cl (stereo not given) | -26% | · | -9% | 8% | · | ·
Cc1ccc(C(=O)OCC2OC3OC(C)(C)OC3C2O)cc1 (stereo not given) | -7% | 0% | -3% | -2% | -10% | 4µM*
Cc1ccc(NC(=O)c2ccc(Br)o2)cc1S(=O)(=O)N(C)C | 0% | 14µM* | -3% | 4% | -2% | ·
CCOc1ccc(NC(=O)c2oc(=O)c3ccccc3c2-c2ccc(C)cc2)cc1 | -15% | · | -4% | 3% | · | ·
Cc1nn2c(C(F)(F)F)cc(-c3ccc(OC(C)C)cc3)nc2c1C#N | -12% | · | 1% | -9% | · | ·
CCN=C1NN=C(c2c[nH]c3ccccc23)CS1 | -17% | -7% | 10% | ? | -6% | ·
SMILES | Tau fluor cs | ALDH1A1 inh | Tau fibril FP | Tau ThT inhib | KDM4E inh | HPGD inh
CN(c1ccccc1C(=O)Nc1ccc(S(=O)(=O)N2CCCC2)cc1)S(C)(=O)=O | -3% | 13µM* | -1% | 3% | -1% | -12%
O=C(NNc1ccnc2cc(Cl)ccc12)C1CCCCC1 | 0% | 5% | 12% | -2% | -9% | ·
Cc1cccc(/C(N)=N/OC(=O)Cc2ccccc2)c1 | -20% | 9% | -10% | -14% | -1% | ·
C=CCNC(=O)CNS(=O)(=O)c1ccc(F)cc1 | -5% | ? | -3% | 1% | 13% | 32µM*
O=c1[nH]nc(-c2ccccc2)c2ccccc12 | -10% | · | 3% | -10% | 0% | ·
CC(=O)c1c(C)[nH]c(=S)c(C#N)c1-c1ccc(Cl)cc1 | -20% | · | 0% | ? | -18% | ·
Cc1cc(S(=O)(=O)N2CCC(N3CCCCC3)CC2)ccc1-n1cnnn1 | -8% | 0.028µM* | -2% | -3% | 0% | -12%
COc1ccc(CCNC(=O)C(=O)NCc2ccc(C)cc2)cc1OC | -5% | 3.2µM* | 1% | -3% | 3% | -11%
Cc1ccc(NC(=S)Nc2cc(-c3ccccc3)[nH]n2)cc1Cl | ? | ? | ? | -10% | -4% | ·
O=C(NCc1cccc(F)c1)C1CCN(c2nn3cc(-c4ccc(F)cc4)nc3s2)CC1 | 1% | · | -8% | -13% | · | ·
O=[N+]([O-])c1ccc(C2Oc3ccccc3C3CC(c4ccccc4)=NN32)s1 (stereo not given) | 14µM*[quencher] | ? | ? | 14µM* | ? | -30%
O=C(Nc1ccc(S(=O)(=O)Nc2nccs2)cc1)c1cccc(N2C(=O)c3ccccc3C2=O)c1 | -24% | 7.1µM* | -6% | -4% | -3% | ·
CC1=CC(=O)C=C(C)C1=NOS(=O)(=O)c1ccccc1 | ? | ? | ? | 14µM* | 7% | -15%
O=c1cc(CN2CCN(c3ccc(O)cc3)CC2)nc2scc(-c3ccccc3)n12 | -7% | 14µM* | 6% | -12% | ? | ·
CCCCc1cc2c(cn1)=C(OC(=O)c1ccco1)C(C)(OC(=O)CC)C(=O)C=2 (stereo not given) | -5%[11.6 µM] | 2µM* | 3%[11.6 µM] | -10%[11.5 µM] | -19%[11.4 µM] | -13%

Bioassay records: PubChem, National Center for Advancing Translational Sciences (NCATS)
